# Reference: PubChem BioAssay (NCATS)
# Results filed as inconclusive are left out. Entries that show only a call come without a potency. A number with no mark means an inactive call. Activity calls are given as the source filed them. Calls come from the whole dose curve; as a rule, active = well fitted curve in the direction sought with a large enough effect; inconclusive = small, poorly fitted or top-dose-only effect, or another doubt; inactive = no such curve, though single readings can be large; an effect the other way counts as inactive or inconclusive.
# Key:
# [1] = tested on: Zika virus NS2B-NS3 protease; assay: Primary screen GU AMC qHTS for Zika virus inhibitors (AID 1347154); note: nearly all actives have a fitted effect of over 70% in size
# In short: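 Unlinked Zika NS2B hydrophilic domain–NS3 protease complex at 25 nM in 10 mM Tris-HCl pH 8.0, 0.01% Tween 20, with an AMC peptide substrate. Fluorescence change (340/450 nm) over 15 min at room temperature, normalized to controls, fitted to 4-parameter Hill.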
# [2] = target: Lysine-specific demethylase 5B (Homo sapiens) (UniProt Q9UGL1); assay: Optimization screen for KDM5B Histone Demethylases FDH coupled qHTS against the LOPAC library (AID 1347166)
# Sequence of Lysine-specific demethylase 5B (Homo sapiens) (Q9UGL1 whole entry, looked up): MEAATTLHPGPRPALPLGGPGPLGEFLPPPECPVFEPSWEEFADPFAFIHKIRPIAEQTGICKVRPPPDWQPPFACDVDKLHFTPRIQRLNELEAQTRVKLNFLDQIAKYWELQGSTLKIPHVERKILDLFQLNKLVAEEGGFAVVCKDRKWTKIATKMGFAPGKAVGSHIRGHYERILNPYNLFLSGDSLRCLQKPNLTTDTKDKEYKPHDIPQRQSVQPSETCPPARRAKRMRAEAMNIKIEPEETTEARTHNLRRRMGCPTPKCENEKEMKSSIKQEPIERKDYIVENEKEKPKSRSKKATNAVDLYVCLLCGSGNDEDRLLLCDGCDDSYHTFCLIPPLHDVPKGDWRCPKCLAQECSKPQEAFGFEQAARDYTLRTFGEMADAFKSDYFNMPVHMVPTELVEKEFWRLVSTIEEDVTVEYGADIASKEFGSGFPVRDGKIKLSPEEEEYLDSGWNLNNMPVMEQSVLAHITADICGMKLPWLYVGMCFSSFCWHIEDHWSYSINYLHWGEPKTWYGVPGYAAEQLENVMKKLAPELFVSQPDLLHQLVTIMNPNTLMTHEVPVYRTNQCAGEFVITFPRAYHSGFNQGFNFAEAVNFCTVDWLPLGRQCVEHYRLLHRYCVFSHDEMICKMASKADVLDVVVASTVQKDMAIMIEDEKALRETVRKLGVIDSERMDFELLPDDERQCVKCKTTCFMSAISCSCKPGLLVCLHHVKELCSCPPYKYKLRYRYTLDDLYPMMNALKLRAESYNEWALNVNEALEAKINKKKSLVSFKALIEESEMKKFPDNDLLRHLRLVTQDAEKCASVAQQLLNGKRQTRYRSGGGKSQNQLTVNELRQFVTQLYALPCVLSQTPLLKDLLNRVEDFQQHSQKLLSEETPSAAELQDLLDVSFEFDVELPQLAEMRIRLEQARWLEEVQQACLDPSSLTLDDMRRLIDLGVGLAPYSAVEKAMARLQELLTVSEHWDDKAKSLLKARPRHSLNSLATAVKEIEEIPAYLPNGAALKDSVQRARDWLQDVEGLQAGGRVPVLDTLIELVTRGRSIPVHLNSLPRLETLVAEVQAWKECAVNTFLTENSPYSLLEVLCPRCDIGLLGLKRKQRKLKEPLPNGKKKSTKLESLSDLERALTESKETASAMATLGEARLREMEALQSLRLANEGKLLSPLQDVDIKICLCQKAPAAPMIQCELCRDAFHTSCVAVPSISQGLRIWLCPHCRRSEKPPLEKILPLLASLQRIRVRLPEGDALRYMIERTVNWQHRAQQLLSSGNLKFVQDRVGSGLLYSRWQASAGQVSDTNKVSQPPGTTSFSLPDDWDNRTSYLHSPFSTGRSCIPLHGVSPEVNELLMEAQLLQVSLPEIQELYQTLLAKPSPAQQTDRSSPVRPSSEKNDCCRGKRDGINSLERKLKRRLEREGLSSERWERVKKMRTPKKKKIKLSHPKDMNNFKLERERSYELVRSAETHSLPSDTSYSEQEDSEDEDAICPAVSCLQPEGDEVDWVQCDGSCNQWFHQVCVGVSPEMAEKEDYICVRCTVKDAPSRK
# In short: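 KDM5BDeltaAP (200nM final) preincubated 10 min with compound, then 12.5uM H3K4Me3, 25uM a-ketoglutarate, ascorbate, Fe(II), NAD+ and FDH added; 50mM HEPES pH 7.5, 0.01% Tween-20. NADH fluorescence (340/450 nm) change over 30 min, room temperature.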
# [3] = tested on: Zika virus NS2B-NS3 protease (linked construct); assay: Confirmatory screen NINDS AMC qHTS for Zika virus inhibitors (AID 1347152);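 note: AMC fluorescence gain from cleaved Bz-Nle-KRR-AMC substrate over 15 min; top concentration of the series differs between compounds; nearly all actives have a fitted effect of over 70% in size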
# In short: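 In this dose-response qHTS, AMC release from 10 microM Bz-Nle-KRR-AMC by 1 nM linked protease is measured over 15 minutes (about 20% conversion) at pH 8.0. Percent inhibition is fitted to a 4-parameter Hill curve.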
# [4] = tested on: Zika virus NS2B-NS3 protease (unlinked complex); assay: Confirmatory screen GU AMC qHTS for Zika virus inhibitors (AID 1347153); note: nearly all actives have a fitted effect of over 70% in size
# In short: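 Compounds were preincubated 15 min at room temperature with 25 nM noncovalent NS2B-NS3 protease at pH 8.0; AMC substrate added at 10 microM and 15-min fluorescence gain (340/450 nm) converted to percent inhibition, fitted 4-parameter.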
# [5] = Confirmatory screen NINDS Rhodamine qHTS for Zika virus inhibitors (AID 1347161); note: nearly all actives have a fitted effect of over 60% in size; note: potency is the fitted concentration of half-maximal effect;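 for activity change, negative = inhibition: purified Zika NS2B-NS3 protease with linked NS2B cofactor domain and Rhodamine110 peptide substrate; series mostly up to about 110 µM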
# In short: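 Purified NS2B-NS3 protease with the NS2B hydrophilic domain joined by a flexible linker (25 nM) in 10 mM Tris-HCl pH 8.0, 0.01% Tween 20, preincubated 15 min at RT with compound; Rhodamine110 peptide substrate 1.5 µM; fluorescence change over 15 min; 4-parameter Hill fit.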
# [6] = Vero cells viability qHTS for Zika virus inhibitors (AID 1347167)
# In short: (§1)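 Cells seeded at 2.5 x 10^5 cells/mL in DMEM with 4% FBS and attached overnight at 37 degrees C, then exposed to compound for 24 to 48 hours. Viability read as ATP content by CellTiter Glo luminescence.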
# [7] = HepG2 cells viability qHTS for Zika virus inhibitors (AID 1347168)
# In short: as §1
# [8] = tested on: Zika virus NS2B-NS3 protease (unlinked complex); assay: Primary screen GU Rhodamine qHTS for Zika virus inhibitors: Unlinked NS2B-NS3 protease assay (AID 1347159); note: nearly all actives have a fitted effect of over 60% in size
# Excerpt: Avindra Nath, Ph.D., National Institute of Neurological Disorders and Stroke (NINDS), Bethesda, MD
# Radhakrishnan Padmanabhan, Ph.D., Georgetown University (GU), Washington D.C.
# Zika Virus causes congenital defects, including microcephaly and is associated with Guillain-Barre syndrome, eningoencephalitis and myelitis in infected adult. […] Using a target-based approach, we hope to establish a screening paradigm to uncover novel, cell-active NS2B-NS3 protease (Zika Virus) specific inhibitors from NCATS' collection of small molecules using qHTS.
# Four assay panel was created to identify potential Zika Virus inhibitors. […]
# Briefly, 3 microL of enzyme (25 nM final concentration), in assay buffer (10 mM Tris-HCl pH 8.0 with 0.01% Tween 20) were dispensed into a 1,536-well solid-bottom black plate (Greiner Bio One, Monroe, NC). […] Plates were then immediately read on a ViewLux High-throughput CCD imager (PerkinElmer, Waltham, MA) equipped with FITC fluorescence optics (480(20) nm excitation, 540(25) nm emission), then incubated (room temperature, protected from light) for 15 minutes (~15% conversion). The change in fluorescence intensity over the 15-minute reaction period was normalized against no-inhibitor and no-enzyme controls and the resulting percent inhibition data were fitted to a 4-parameter Hill equation. […]
# [9] = tested on: Zika virus NS2B-NS3 protease (linked construct); assay: Primary screen NINDS Rhodamine qHTS for Zika virus inhibitors (AID 1347160); settings: outcome: dose series up to 57.1 µM; note: nearly all actives have a fitted effect of over 55% in size
# In short: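 In 10 mM Tris-HCl pH 8.0 containing 0.01% Tween 20, linked NS2B-NS3 protease (25 nM final) is exposed to test compounds for 15 min. Cleavage of 1.5 microM Rhodamine110 substrate is tracked by fluorescence over 15 min.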
# [10] = tested on: Zika virus NS2B-NS3 protease (linked construct); assay: 384 well plate NINDS Rhodamine confirmatory qHTS for Zika virus inhibitors (AID 1347164); settings: rhodamine-110 peptide substrate fluorescence; note: potency is the fitted concentration of half-maximal effect; nearly all actives have a fitted effect of over 65% in size
# In short: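 Compounds are incubated about 15 minutes with linked protease (5, 30 or 60 nM final). Rhodamine 110-tagged Ac-LKRR substrate (10 microM final) is added and fluorescence measured after 25 minutes.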
structure (smiles),measurement,setting,value
C[n+]1cc2c3c(ccc2c2ccc4cc5c(cc4c21)OCO5)OCO3,outcome,[1],inactive
CC(=O)[C@]1(O)Cc2c(O)c3c(c(O)c2[C@@H](O[C@H]2C[C@H](N)[C@H](O)[C@H](C)O2)C1)C(=O)c1ccccc1C3=O,outcome,[1],inactive
same,Potency,[2],inactive
NS(=O)(=O)c1cc2c(cc1Cl)NC(C1CC3C=CC1C3)NS2(=O)=O (stereo unspecified),outcome,[1],inactive
same,Potency,[2],inactive
CCOC(=O)c1cnc2c(cnn2CC)c1NN=C(C)C,outcome,[3],inactive
same,outcome,[4],inactive
same,outcome,[1],inactive
same,Potency,[5],inactive
same,Potency,[2],inactive
same,outcome,[6],inactive
same,outcome,[7],inactive
COC(=O)[C@H]1[C@H]2C[C@@H]3c4[nH]c5cc(OC)ccc5c4CCN3C[C@H]2C[C@@H](OC(=O)c2cc(OC)c(OC)c(OC)c2)[C@@H]1OC,outcome,[3],inactive
same,outcome,[4],inactive
same,outcome,[1],inactive
same,outcome,[8],inactive
same,outcome,[9],inactive
same,Potency,[5],inactive
same,outcome,[6],inactive
same,outcome,[7],inactive
COC(=O)C1=C(C)NC(C)=C(C(=O)OCCN(C)Cc2ccccc2)C1c1cccc([N+](=O)[O-])c1 (stereo unspecified),outcome,[1],inactive
Fc1ccc(C(c2ccc(F)cc2)N2CCN(C/C=C/c3ccccc3)CC2)cc1,outcome,[1],inactive
same,Potency,[2],inactive
CCc1c(C)[nH]c2c1C(=O)C(CN1CCOCC1)CC2 (stereo unspecified),outcome,[1],inactive
same,Potency,[2],inactive
C(=C\c1ccccc1)/CN1CCN(C(c2ccccc2)c2ccccc2)CC1,outcome,[1],inactive
same,Potency,[2],inactive
Cc1nc2ccccn2c(=O)c1CCN1CCC(C(=O)c2ccc(F)cc2)CC1,outcome,[1],inactive
Cc1nc2sccn2c(=O)c1CCN1CCC(=C(c2ccc(F)cc2)c2ccc(F)cc2)CC1,outcome,[3],inactive
same,outcome,[4],inactive
same,outcome,[1],inactive
same,Potency,[5],inactive
same,outcome,[6],inactive
same,outcome,[7],inactive
CN(C)[C@@H]1C(=O)C(C(N)=O)=C(O)[C@@]2(O)C(=O)C3=C(O)c4c(O)ccc(Cl)c4[C@@H](O)[C@H]3C[C@@H]12,outcome,[1],inactive
same,Potency,[5],12.4 µM (active)
same,Potency,[10],25.1 µM (active)
C[C@]12CCC(=O)C=C1CC[C@@H]1[C@@H]2CC[C@@]2(C)[C@H]1CC[C@]2(O)C(=O)CO,outcome,[1],inactive
same,Potency,[2],inactive
Cc1ccc(=O)n(-c2ccccc2)c1,outcome,[1],inactive
Brc1c(NC2=NCCN2)ccc2nccnc12,outcome,[1],inactive
CCN(CC)CCNC(=O)c1cc(S(C)(=O)=O)ccc1OC,outcome,[1],inactive
same,Potency,[2],inactive
NCCCNCCSP(=O)(O)O,"activity change, negative = inhibition",[1],-3.39% [at 6.83 µM]
same,Potency,[2],inactive
CCOC(=O)C1=C(C)NC(C)=C(C(=O)OC)C1c1cccc([N+](=O)[O-])c1 (stereo unspecified),outcome,[1],inactive
same,Potency,[2],inactive
N[C@@H](COP(=O)(O)O)C(=O)O,outcome,[1],inactive
same,Potency,[2],inactive
CCN(CC)CC(=O)Nc1c(C)cccc1C,outcome,[1],inactive
same,Potency,[2],inactive
OCCN1CCN(CCCN2c3ccccc3C=Cc3ccccc32)CC1,outcome,[1],inactive
same,Potency,[2],inactive
CN(C)CCOC(=O)COc1ccc(Cl)cc1,outcome,[1],inactive
same,Potency,[2],inactive
CCN(Cc1ccncc1)C(=O)C(CO)c1ccccc1 (stereo unspecified),outcome,[1],inactive
same,Potency,[2],inactive
CN/C(=C\[N+](=O)[O-])NCCSCc1ccc(CN(C)C)o1,outcome,[1],inactive
same,Potency,[2],inactive
Cc1cccc(C)c1NC(=O)C(C)N (stereo unspecified),outcome,[1],inactive
same,Potency,[2],inactive
O=C(CCCN1CCC(O)(c2cccc(C(F)(F)F)c2)CC1)c1ccc(F)cc1,outcome,[1],inactive
same,Potency,[2],inactive
CC(C)[N+](C)(CCOC(=O)C1c2ccccc2Oc2ccccc21)C(C)C,outcome,[1],inactive
same,Potency,[2],inactive
CCO/C([O-])=N/c1c[n+](N2CCOCC2)no1,outcome,[1],inactive
same,Potency,[2],inactive
COCCCC/C(=N\OCCN)c1ccc(C(F)(F)F)cc1,outcome,[1],inactive
same,Potency,[2],inactive
NC/C=C/C(=O)O,outcome,[1],inactive
same,Potency,[2],inactive
O=C1CC2(CCCC2)CC(=O)N1CCCCN1CCN(c2ncccn2)CC1,outcome,[1],inactive
same,Potency,[2],inactive
COc1cc2c(cc1OC)-c1cc(=Nc3c(C)cc(C)cc3C)n(C)c(=O)n1CC2,outcome,[1],inactive
same,Potency,[2],inactive
C[C@]12CC[C@@H]3c4ccc(O)cc4C[C@@H](CCCCCCCCCS(=O)CCCC(F)(F)C(F)(F)F)[C@H]3[C@@H]1CC[C@@H]2O (stereo partly specified),outcome,[1],inactive
same,Potency,[2],inactive
CN=C(NC#N)NCCSCc1nc[nH]c1C,outcome,[1],inactive
same,Potency,[2],inactive
CN(C)CCN(Cc1cccs1)c1ccccn1,outcome,[1],inactive
same,Potency,[2],inactive
C[N+](C)(C)CCOC(=O)CCC(=O)OCC[N+](C)(C)C,outcome,[1],inactive
same,Potency,[2],inactive
C[N+](C)(C)CCOC(N)=O,outcome,[1],inactive
same,Potency,[2],inactive
CCCN(CCC)CCc1cccc2c1CC(=O)N2,outcome,[1],inactive
same,Potency,[2],inactive
NC(=O)N1c2ccccc2C=Cc2ccccc21,outcome,[1],inactive
same,Potency,[2],inactive
CCNC(=O)N1CCN(CCCC(c2ccc(F)cc2)c2ccc(F)cc2)CC1,outcome,[1],inactive
same,Potency,[2],inactive
